Among all 5,500 compounds or so, about 2,000 (36%) were called active. Inconclusive results (about 18%) are left out. Cut-off read from the data, not from the text of the source: active = normalized growth mostly below about 0.91 (no sharp cut-off); inconclusive = no clear call, values can overlap the other calls; inactive = mostly above about 0.92. This is one part of the list.
Assay: chemical genetic growth profiling, strain panel (AID 1159580);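 note: tested at 20 µM; growth read once vehicle control cultures reached saturation at 30 °C; 1 = growth at the plate median or of vehicle wells; lower values mean less growth of the strain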
Conditions: S. cerevisiae deletion strains, growth OD

Measured: normalized growth

CC(=O)Oc1ccc(Cl)c2cccnc12
active: locus YAL013W, strain DEP1, stronger effect = lower value 0.0553 | locus YAL021C, strain ccr4, stronger effect = lower value 0.069 | locus YAL026C, strain drs2, stronger effect = lower value 0.0608 | locus YAL030W, strain snc1, stronger effect = lower value 0.0564 | locus YBL061C, strain skt5, stronger effect = lower value 0.0591 | locus YBR009C, strain hhf1, stronger effect = lower value 0.0605 | locus YBR021W, strain FUR4, stronger effect = lower value 0.0898 | locus YBR023C, strain chs3, stronger effect = lower value 0.0596 | locus YBR171W, strain sec66, stronger effect = lower value 0.0822 | locus YBR229C, strain ROT2, stronger effect = lower value 0.0477 | locus YBR231C, strain swc5, stronger effect = lower value 0.0648 | locus YBR279W, strain paf1, stronger effect = lower value 0.0603 | locus YCL011C, strain gbp2, stronger effect = lower value 0.0571 | locus YCL016C, strain dcc1, stronger effect = lower value 0.0644 | locus YCL029C, strain bik1, stronger effect = lower value 0.0625 | locus YCL069W, strain vba3, stronger effect = lower value 0.0622 | locus YCR088W, strain abp1, stronger effect = lower value 0.0643 | locus YDL005C, strain med2, stronger effect = lower value 0.0757 | locus YDL035C, strain GPR1, stronger effect = lower value 0.0496 | locus YDL040C, strain nat1, stronger effect = lower value 0.0609 | locus YDL074C, strain BRE1, stronger effect = lower value 0.0748 | locus YDL101C, strain DUN1, stronger effect = lower value 0.0607 | locus YDL134C, strain PPH21, stronger effect = lower value 0.0511 | locus YDL185W, strain tfp1, stronger effect = lower value 0.0604 | locus YDL192W, strain arf1, stronger effect = lower value 0.0619 | locus YDR001C, strain nth1, stronger effect = lower value 0.064 | locus YDR069C, strain doa4, stronger effect = lower value 0.0614 | locus YDR101C, strain arx1, stronger effect = lower value 0.0604 | locus YDR137W, strain rgp1, stronger effect = lower value 0.0888 | locus YDR150W, strain NUM1, stronger effect = lower value 0.0581 | locus YDR159W, strain sac3, stronger effect = lower value 0.0841 | locus YDR162C, strain NBP2, stronger effect = lower value 0.0464 | locus YDR195W, strain ref2 0.118 | locus YDR297W, strain sur2, stronger effect = lower value 0.0582 | locus YDR318W, strain mcm21, stronger effect = lower value 0.064 | locus YDR334W, strain swr1, stronger effect = lower value 0.0646 | locus YDR335W, strain msn5, stronger effect = lower value 0.0695 | locus YDR388W, stronger effect = lower value 0.0563 | locus YDR392W, strain spt3, stronger effect = lower value 0.0734 | locus YDR502C, strain sam2, stronger effect = lower value 0.0661 | locus YEL003W, strain gim4, stronger effect = lower value 0.0532 | locus YEL037C, strain rad23, stronger effect = lower value 0.0595 | locus YEL061C, strain CIN8 (second series), stronger effect = lower value 0.0644 | locus YEL061C, strain CIN8, stronger effect = lower value 0.0486 | locus YER015W, strain faa2, stronger effect = lower value 0.0637 | locus YER016W, strain bim1, stronger effect = lower value 0.0578 | locus YER110C, stronger effect = lower value 0.0806 | locus YER111C, strain swi4, stronger effect = lower value 0.076 | locus YER155C, strain BEM2 (second series), stronger effect = lower value 0.094 | locus YER155C, strain BEM2, stronger effect = lower value 0.0723 | locus YER167W, strain BCK2, stronger effect = lower value 0.0497 | locus YFR010W, strain ubp6, stronger effect = lower value 0.0687 | locus YGL078C, strain dbp3, stronger effect = lower value 0.0682 | locus YGL086W, strain mad1, stronger effect = lower value 0.0595 | locus YGL167C, strain pmr1, stronger effect = lower value 0.0737 | locus YGL173C, strain kem1, stronger effect = lower value 0.0684 | locus YGL227W, strain vid30, stronger effect = lower value 0.0677 | locus YGL240W, strain doc1, stronger effect = lower value 0.0722 | locus YGL248W, strain PDE1, stronger effect = lower value 0.046 | locus YGL253W, strain hxk2, stronger effect = lower value 0.0586 | locus YGR078C, strain PAC10, stronger effect = lower value 0.0495 | locus YGR135W, strain pre9, stronger effect = lower value 0.0649 | locus YGR252W, strain gcn5, stronger effect = lower value 0.186 | locus YHR013C, strain ard1, stronger effect = lower value 0.104 | locus YHR027C, strain rpn1, stronger effect = lower value 0.0596 | locus YHR030C, strain SLT2, stronger effect = lower value 0.0501 | locus YHR079C, strain IRE1 (second series), stronger effect = lower value 0.0563 | locus YHR094C, strain hxt1, stronger effect = lower value 0.0602 | locus YHR129C, strain ARP1, stronger effect = lower value 0.056 | locus YHR142W, strain chs7, stronger effect = lower value 0.0762 | locus YHR200W, strain rpn10, stronger effect = lower value 0.0647 | locus YIL066C, strain RNR3, stronger effect = lower value 0.0516 | locus YIL073C, strain SPO22, stronger effect = lower value 0.118 | locus YIL125W, strain kgd1, stronger effect = lower value 0.0601 | locus YIR030C, strain dcg1, stronger effect = lower value 0.0565 | locus YJL092W, strain hpr5, stronger effect = lower value 0.0615 | locus YJL095W, strain BCK1 (second series), stronger effect = lower value 0.0566 | locus YJL095W, strain BCK1, stronger effect = lower value 0.0546 | locus YJL115W, strain asf1, stronger effect = lower value 0.0797 | locus YJL129C, strain trk1, stronger effect = lower value 0.0818 | locus YJL134W, strain LCB3, stronger effect = lower value 0.0495 | locus YJL154C, strain vps35, stronger effect = lower value 0.0615 | locus YJL164C, strain tpk1, stronger effect = lower value 0.0597 | locus YJL166W, strain qcr8, stronger effect = lower value 0.0614 | locus YJL168C, strain set2, stronger effect = lower value 0.062 | locus YJL187C, strain SWE1 (second series), stronger effect = lower value 0.0475

— PubChem BioAssay AID1159580 (chemical genetic matrix, 2015)
